The record followed here is PubChem BioAssay (NCATS).

Assay [1] is described as follows: qHTS for Inhibitors of ATXN expression: Validation of Cytotoxic Assay (AID 588349; active = well fitted curve in the direction sought with a large enough effect; an effect the other way counts as inactive or inconclusive;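 note: cells exposed to compound for 72 hr; % is set by controls: 0 for no effect and ±100 for the full control effect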). Put shortly: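 HEK293, compound dose series, 72 hr / 37 degrees C; viability via CellTiter Glo (intracellular ATP).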
Background: Quantitative high-throughput screening tests each substance at several concentrations.

A short description of assay [2]: qHTS for Inhibitors of ATXN expression: Validation (AID 588378; active = well fitted curve in the direction sought with a large enough effect; an effect the other way counts as inactive or inconclusive; note: series mostly up to about 57 µM; % is set by controls: 0 for no effect and ±100 for the full control effect; nearly all actives have a fitted effect of over 75% in size). A digest of the protocol:
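After a 2 h attachment and 24 h compound incubation, HEK293-ATXN2-FFLuc wells are read for fluorescence at 405 nm excitation/525 nm emission as a viability measure, then for Bright-Glo luminescence reflecting ATXN2 expression.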

In assay [3] the target is Bile acid receptor (Homo sapiens) (UniProt Q96RI1). The assay is described as follows: qHTS assay for small molecule antagonists of farnesoid X receptor signaling (AID 588526). Note: potency is the fitted concentration of half-maximal effect. Put shortly:
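Concentration-response titrations were fitted to the Hill equation for half-maximal inhibition and maximal response, with data normalised to 50 uM chenodeoxycholic acid and DMSO control wells. Cells: FXR-UAS-bla HEK293T, dialyzed FBS.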

The target of assay [4] is Glucocorticoid receptor (Homo sapiens) (UniProt P04150). Briefly: qHTS assay for small molecule agonists of glucocorticoid receptor signaling (AID 588532; active = well fitted curve in the direction sought with a large enough effect in the signal ratio, with a control signal flat; the % refers to the signal ratio;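 note: 100% = dexamethasone at 0.1 µM and 0% = DMSO only wells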). The following applies: HeLa MMTV-bla, beta-lactamase ratio, agonist, 18 h; stronger effect = higher value; percent of dexamethasone control, DMSO zero. A digest of the protocol:
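MMTV-bla HeLa, beta-lactamase reporter; medium with 1% charcoal/dextran-stripped FBS; cpds up to 92 uM, 18 h, 37 C; CCF4 readout 460/530 nm; Hill fit → EC50, efficacy vs 0.1 uM dexamethasone = 100%.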

In assay [5] the target is Vitamin D3 receptor (Homo sapiens) (UniProt P11473). Briefly: qHTS assay for small molecule antagonists of vitamin D receptor signaling (AID 588541).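 Note: receptor activated by calcitriol during compound treatment; series mostly up to about 77 µM; % is set by controls: 0 for no effect and ±100 for the full control effect.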 A digest of the protocol: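 VDR-UAS-bla HEK293T cells (2000/well, 2% charcoal-stripped FBS) were treated with titrated compounds plus 1-alpha,25-dihydroxyvitamin D3 (50 nM or 3 nM final) for 16 h at 37 C. CCF4 beta-lactamase fluorescence was read; Hill fits gave IC50.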
Sequence of Vitamin D3 receptor (Homo sapiens) (P11473 whole entry, looked up): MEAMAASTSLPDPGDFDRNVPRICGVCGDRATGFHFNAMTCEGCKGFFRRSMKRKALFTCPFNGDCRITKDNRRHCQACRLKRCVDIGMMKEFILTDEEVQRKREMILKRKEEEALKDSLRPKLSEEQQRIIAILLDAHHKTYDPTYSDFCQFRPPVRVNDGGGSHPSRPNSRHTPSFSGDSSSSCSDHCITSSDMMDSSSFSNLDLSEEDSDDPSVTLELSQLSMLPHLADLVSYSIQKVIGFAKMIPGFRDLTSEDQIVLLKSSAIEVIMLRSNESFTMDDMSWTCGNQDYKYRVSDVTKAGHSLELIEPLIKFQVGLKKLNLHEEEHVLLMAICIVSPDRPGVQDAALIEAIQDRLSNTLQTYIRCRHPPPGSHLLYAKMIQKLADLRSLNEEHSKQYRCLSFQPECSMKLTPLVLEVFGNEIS

For assay [6] the target is unchanged. Briefly: qHTS assay for small molecule agonists of vitamin D receptor signaling (AID 588543).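 Note: 0% = DMSO basal and 100% = reference agonist control.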 Put shortly: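 Measured: β-lactamase reporter activity (CCF4, 405 nm excitation, 460/530 nm emission) in HEK293T VDR-UAS-bla cells after 16 h compound exposure at 37 °C. Normalization against 50 nM 1α,25-dihydroxyvitamin D3 and DMSO; Hill-fit EC50.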
Assay [7] has as its target Thyroid hormone receptor beta (Homo sapiens) (UniProt P10828). Briefly: qHTS assay for small molecule agonists of thyroid hormone receptor beta signaling (AID 588545).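 Note: 0% = DMSO only and 100% = 10 nM T3.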 Put shortly:
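Beta-lactamase reporter activity under TR response element control is measured in HEK 293 cells after 18 hrs compound exposure. Signal is ratiometric CCF4 fluorescence, 460/530 nm.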

A short description of assay [8]: qHTS assay for small molecule antagonists of retinoid X receptor alpha signaling (AID 588546).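 Note: cells stimulated with 9-cis-retinoic acid as agonist; % is set by controls: 0 for no effect and ±100 for the full control effect.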 The following applies: HEK293T RXRa-UAS-bla, beta-lactamase ratio, antagonist mode; measured here: W530 green channel, cytotoxicity proxy. Put shortly: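 Beta-lactamase reporter inhibition, read as CCF4 fluorescence ratio (ex 405, em 460/530 nm) after 2 h at RT. HEK293T UAS-bla cells, 2500/well, were stimulated with 9-cis-RA at 500 or 100 nM final alongside test compound for 18 h at 37 C.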

The target of assay [9] is DNA dC->dU-editing enzyme APOBEC-3G (Homo sapiens) (UniProt Q9HC16). Briefly: qHTS for inhibitors of Vif-A3G interactions: Validation (AID 588379; active = well fitted curve in the direction sought with a large enough effect; an effect the other way counts as inactive or inconclusive; note: 0% is about no effect). A digest of the protocol: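 HeLa cells stably expressing Vif and A3G-eYFP, 700 cells/well, incubated overnight at 37 deg C, then exposed to compound overnight at 37 deg C. Inhibition of Vif-mediated degradation read as increased yellow fluorescence (Ex 488/Em 500-530) by laser-scanning cytometry.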
Sequence of DNA dC->dU-editing enzyme APOBEC-3G (Homo sapiens) (Q9HC16 whole entry, looked up): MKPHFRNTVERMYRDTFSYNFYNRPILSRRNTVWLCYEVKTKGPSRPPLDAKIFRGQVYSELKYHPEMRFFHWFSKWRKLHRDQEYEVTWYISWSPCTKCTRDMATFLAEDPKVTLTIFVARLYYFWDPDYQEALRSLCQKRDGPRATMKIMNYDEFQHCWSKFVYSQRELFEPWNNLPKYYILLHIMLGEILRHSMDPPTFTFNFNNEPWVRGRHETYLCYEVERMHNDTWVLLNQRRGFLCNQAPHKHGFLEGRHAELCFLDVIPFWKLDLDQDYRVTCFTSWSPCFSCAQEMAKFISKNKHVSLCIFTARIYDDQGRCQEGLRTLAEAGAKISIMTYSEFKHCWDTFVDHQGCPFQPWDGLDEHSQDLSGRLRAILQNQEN

Assay [10] deals with Glucocorticoid receptor (Homo sapiens) (UniProt P04150). Briefly: qHTS assay for small molecule antagonists of glucocorticoid receptor signaling (AID 588533; active = well fitted inhibition curve with a large enough effect in the signal ratio, with a control signal flat, not every such curve was filed as active; the % refers to the signal ratio;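 note: cells stimulated with 2 nM dexamethasone as agonist; % is set by controls: 0 for no effect and ±100 for the full control effect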). A digest of the protocol: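 Antagonist-mode qHTS: compound titrations added to GRE-bla HeLa cells, then dexamethasone 2 nM final; 18 h, 37 C. CCF4 FRET fluorescence normalized to dexamethasone and DMSO; IC50 from Hill fit.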
Sequence of Glucocorticoid receptor (Homo sapiens) (P04150 whole entry, looked up): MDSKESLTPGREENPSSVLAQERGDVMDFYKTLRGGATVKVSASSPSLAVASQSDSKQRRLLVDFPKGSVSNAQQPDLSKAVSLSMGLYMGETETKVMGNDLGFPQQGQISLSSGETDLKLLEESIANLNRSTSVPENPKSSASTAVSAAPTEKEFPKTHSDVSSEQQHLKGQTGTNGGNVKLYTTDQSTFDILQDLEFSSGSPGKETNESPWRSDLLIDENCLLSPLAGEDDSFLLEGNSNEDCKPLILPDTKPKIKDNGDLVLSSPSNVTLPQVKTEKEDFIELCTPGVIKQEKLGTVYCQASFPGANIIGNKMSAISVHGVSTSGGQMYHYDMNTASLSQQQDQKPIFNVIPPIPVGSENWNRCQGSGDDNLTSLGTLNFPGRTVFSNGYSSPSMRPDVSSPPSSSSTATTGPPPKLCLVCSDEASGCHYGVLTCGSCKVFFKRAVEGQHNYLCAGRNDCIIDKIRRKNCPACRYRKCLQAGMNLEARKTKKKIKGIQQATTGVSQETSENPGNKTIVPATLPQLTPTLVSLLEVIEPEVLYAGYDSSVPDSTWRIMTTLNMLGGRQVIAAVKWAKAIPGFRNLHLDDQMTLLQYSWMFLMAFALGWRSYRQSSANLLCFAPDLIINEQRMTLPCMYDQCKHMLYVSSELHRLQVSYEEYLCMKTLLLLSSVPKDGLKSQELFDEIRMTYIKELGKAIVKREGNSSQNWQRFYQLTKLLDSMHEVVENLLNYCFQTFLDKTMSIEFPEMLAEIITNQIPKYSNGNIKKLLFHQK

Assay [11] concerns the target Peroxisome proliferator-activated receptor gamma (Homo sapiens) (UniProt P37231). The assay is described as follows: qHTS assay for small molecule agonists of peroxisome proliferator-activated receptor gamma signaling (AID 588536; active = well fitted curve in the direction sought with a large enough effect in the signal ratio, with a control signal flat, not every such curve was filed as active; the % refers to the signal ratio;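 note: 0% = DMSO basal wells and 100% = rosiglitazone at 2 µM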). Put shortly: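 GeneBLAzer PPAR-gamma-UAS-bla HEK293 cells in 1% charcoal/dextran-treated FBS medium were treated 16 h at 37 C with compounds. Beta-lactamase activity was read by CCF4 ratio (460/530 nm). Response was normalized to 2 uM rosiglitazone (100%) and DMSO, then Hill-fitted for EC50 and efficacy.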

Assay [12] shares this target. Briefly: qHTS assay for small molecule antagonists of peroxisome proliferator-activated receptor gamma signaling (AID 588537; active = well fitted inhibition curve with a large enough effect in the signal ratio, with a control signal flat, not every such curve was filed as active; the % refers to the signal ratio;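 note: reporter cells co-stimulated with 50 nM rosiglitazone agonist during compound treatment; % of control where 0% means no effect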). A digest of the protocol: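 PPAR-gamma-UAS-bla HEK293 cells (3000/well, 1% charcoal/dextran-stripped FBS) were preincubated 6-6.5 h at 37 C, given titrated compounds, then stimulated with 50 nM rosiglitazone for 16 h. Beta-lactamase activity was read with CCF4 dye; IC50 came from Hill fits.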

The nature of assay [13]: qHTS assay for small molecule agonists of retinoid X receptor alpha signaling (AID 588544).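 For activation: 0% = DMSO basal wells and 100% = reference agonist.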 The following applies: HEK293T RXRa-UAS-bla, beta-lactamase reporter, 18 h; 530 nm emission.
For assay [14], the target named is Retinoic acid receptor RXR-alpha (Homo sapiens) (UniProt P19793). The assay is described as above.
Sequence of Retinoic acid receptor RXR-alpha (Homo sapiens) (P19793 whole entry, looked up): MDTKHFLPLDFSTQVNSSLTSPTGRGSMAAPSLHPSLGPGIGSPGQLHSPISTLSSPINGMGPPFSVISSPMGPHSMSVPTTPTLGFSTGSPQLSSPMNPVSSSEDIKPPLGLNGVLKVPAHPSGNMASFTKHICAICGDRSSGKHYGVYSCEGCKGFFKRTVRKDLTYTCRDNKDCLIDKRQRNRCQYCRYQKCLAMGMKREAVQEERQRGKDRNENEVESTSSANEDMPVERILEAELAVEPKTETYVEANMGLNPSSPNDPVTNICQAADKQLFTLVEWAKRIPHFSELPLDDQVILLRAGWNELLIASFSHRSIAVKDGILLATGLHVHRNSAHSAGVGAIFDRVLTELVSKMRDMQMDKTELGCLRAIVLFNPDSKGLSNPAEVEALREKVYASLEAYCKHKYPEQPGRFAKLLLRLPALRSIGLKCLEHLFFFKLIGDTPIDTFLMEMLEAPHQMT
Assay [15] concerns the target Estrogen receptor (Homo sapiens) (UniProt P03372). The assay is described as follows: qHTS assay for small molecule antagonists of estrogen receptor alpha signaling (AID 588513; active = well fitted curve in the direction sought with a large enough effect in the signal ratio, with a control signal flat, not every such curve was filed as active; the % refers to the signal ratio; note: % is set by controls: 0 for no effect and ±100 for the full control effect). Put shortly:
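Antagonist-mode qHTS in ER-alpha-UAS-bla HEK 293 cells: compound titration, 0.5nM estradiol for 18 h, CCF4 fluorescence, Hill-derived IC50.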

The target in assay [16] is Androgen receptor (Homo sapiens) (UniProt P10275). The assay is described as follows: qHTS assay for small molecule agonists of androgen receptor signaling (AID 588515; active = well fitted curve in the direction sought with a large enough effect in the signal ratio, with a control signal flat; the % refers to the signal ratio; note: % is set by controls: 0 for no effect and ±100 for the full control effect). The following applies: AR-UAS-bla HEK293, beta-lactamase ratio, agonist 16 h; stronger effect = higher value. A digest of the protocol:
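EC50 and efficacy came from Hill fits of titrations (up to 92 uM) normalized to 30 nM R1881 as 100% and DMSO as 0%. Compound exposure was 16 h at 37 C on AR-UAS-bla HEK293 cells, with a 405/460/530 nm CCF4 fluorescence read.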

Assay [17] in a line: qHTS assay for small molecule antagonists of peroxisome proliferator-activated receptor delta signaling (AID 588535; active = well fitted inhibition curve with a large enough effect in the signal ratio, with a control signal flat, not every such curve was filed as active; the % refers to the signal ratio;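 for max response: cells co-treated with a PPAR-delta agonist as stimulator during compound exposure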). The following applies: HEK293T PPARd-UAS-bla, beta-lactamase FRET ratio, 18 h; 460 nm channel. Put shortly: (§1)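 GeneBLAzer PPAR-delta-UAS-bla HEK293T cells in medium with 2% charcoal/dextran FBS were preincubated 5 hrs at 37 C, then given compounds, incubated 18 hrs at 37 C, and read by CCF4 beta-lactamase fluorescence; IC50 from Hill fits.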

In assay [18] the target is Peroxisome proliferator-activated receptor delta (Homo sapiens) (UniProt Q03181). The assay is described as above. Put shortly:
as §1

The target in assay [19] is Estrogen receptor (Homo sapiens) (UniProt P03372). The assay is described as follows: qHTS assay for small molecule agonists of estrogen receptor alpha signaling (AID 588514).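 Note: 0% = vehicle only and 100% = reference agonist; nearly all actives have a fitted effect of over 70% in size.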 A digest of the protocol: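 Reporter-gene assay. […] controls beta-lactamase in HEK 293 GripTite cells; after 18 hrs with compound, CCF4 substrate is added for 2 hrs and fluorescence is read.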
Sequence of Estrogen receptor (Homo sapiens) (P03372 whole entry, looked up): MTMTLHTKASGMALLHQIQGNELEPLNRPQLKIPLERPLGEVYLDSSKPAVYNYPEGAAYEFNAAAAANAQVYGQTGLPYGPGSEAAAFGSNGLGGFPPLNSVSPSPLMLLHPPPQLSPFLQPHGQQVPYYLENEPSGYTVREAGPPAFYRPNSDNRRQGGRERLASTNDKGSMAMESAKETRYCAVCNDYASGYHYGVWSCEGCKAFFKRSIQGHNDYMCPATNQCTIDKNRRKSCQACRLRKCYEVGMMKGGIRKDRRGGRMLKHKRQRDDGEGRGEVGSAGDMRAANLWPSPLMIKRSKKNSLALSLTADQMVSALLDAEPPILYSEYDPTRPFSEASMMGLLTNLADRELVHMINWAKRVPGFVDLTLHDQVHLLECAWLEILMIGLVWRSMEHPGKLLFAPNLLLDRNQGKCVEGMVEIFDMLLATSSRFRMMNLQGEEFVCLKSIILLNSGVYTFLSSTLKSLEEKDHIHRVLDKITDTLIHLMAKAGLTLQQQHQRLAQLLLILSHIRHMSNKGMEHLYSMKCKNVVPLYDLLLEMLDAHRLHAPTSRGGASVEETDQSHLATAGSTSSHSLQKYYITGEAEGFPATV

Assay [20] deals with Androgen receptor (Homo sapiens) (UniProt P10275). The assay is described as follows: qHTS assay for small molecule antagonists of androgen receptor signaling (AID 588516; active = well fitted curve in the direction sought with a large enough effect in the signal ratio, with a control signal flat, not every such curve was filed as active; the % refers to the signal ratio; note: % is set by controls: 0 for no effect and ±100 for the full control effect). Put shortly:
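Compounds tested in titration against 10 nM R1881 in AR-responsive bla reporter HEK 293 cells; CCF4 fluorescence (460/530 nm) after 16 h exposure gave IC50 and efficacy.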

Molecules are shown by their SMILES. Where “and” joins values, the source holds several entries; their conditions need not be identical. Equal values may be shown once. Results filed as inconclusive are left out. Calls of active or inactive are those of the source. Unless noted, calls come from the whole dose curve.

Sequence of Thyroid hormone receptor beta (Homo sapiens) (P10828 whole entry, looked up): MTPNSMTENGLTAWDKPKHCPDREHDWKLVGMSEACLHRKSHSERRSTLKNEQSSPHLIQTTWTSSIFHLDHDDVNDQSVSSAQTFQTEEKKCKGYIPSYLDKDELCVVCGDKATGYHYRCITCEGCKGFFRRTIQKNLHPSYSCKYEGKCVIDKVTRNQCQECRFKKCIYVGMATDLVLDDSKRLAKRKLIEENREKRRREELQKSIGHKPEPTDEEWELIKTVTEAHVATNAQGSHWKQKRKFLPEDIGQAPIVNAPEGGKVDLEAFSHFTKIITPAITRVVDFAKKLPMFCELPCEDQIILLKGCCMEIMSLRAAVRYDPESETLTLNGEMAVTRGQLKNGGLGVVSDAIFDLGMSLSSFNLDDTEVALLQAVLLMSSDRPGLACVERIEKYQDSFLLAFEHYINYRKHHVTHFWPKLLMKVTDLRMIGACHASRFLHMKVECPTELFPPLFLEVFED
Sequence of Peroxisome proliferator-activated receptor delta (Homo sapiens) (Q03181 whole entry, looked up): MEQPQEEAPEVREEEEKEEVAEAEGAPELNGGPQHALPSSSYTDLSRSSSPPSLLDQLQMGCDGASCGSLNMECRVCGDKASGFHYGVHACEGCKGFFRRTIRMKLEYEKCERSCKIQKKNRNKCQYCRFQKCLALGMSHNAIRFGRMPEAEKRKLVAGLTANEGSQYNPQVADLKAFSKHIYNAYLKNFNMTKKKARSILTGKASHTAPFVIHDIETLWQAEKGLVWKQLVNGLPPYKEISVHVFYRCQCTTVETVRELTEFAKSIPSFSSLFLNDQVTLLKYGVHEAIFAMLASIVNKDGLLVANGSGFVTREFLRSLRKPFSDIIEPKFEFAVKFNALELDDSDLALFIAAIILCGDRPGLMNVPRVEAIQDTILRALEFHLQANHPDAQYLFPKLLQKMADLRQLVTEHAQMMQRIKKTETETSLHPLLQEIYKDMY
Sequence of Androgen receptor (Homo sapiens) (P10275 whole entry, looked up): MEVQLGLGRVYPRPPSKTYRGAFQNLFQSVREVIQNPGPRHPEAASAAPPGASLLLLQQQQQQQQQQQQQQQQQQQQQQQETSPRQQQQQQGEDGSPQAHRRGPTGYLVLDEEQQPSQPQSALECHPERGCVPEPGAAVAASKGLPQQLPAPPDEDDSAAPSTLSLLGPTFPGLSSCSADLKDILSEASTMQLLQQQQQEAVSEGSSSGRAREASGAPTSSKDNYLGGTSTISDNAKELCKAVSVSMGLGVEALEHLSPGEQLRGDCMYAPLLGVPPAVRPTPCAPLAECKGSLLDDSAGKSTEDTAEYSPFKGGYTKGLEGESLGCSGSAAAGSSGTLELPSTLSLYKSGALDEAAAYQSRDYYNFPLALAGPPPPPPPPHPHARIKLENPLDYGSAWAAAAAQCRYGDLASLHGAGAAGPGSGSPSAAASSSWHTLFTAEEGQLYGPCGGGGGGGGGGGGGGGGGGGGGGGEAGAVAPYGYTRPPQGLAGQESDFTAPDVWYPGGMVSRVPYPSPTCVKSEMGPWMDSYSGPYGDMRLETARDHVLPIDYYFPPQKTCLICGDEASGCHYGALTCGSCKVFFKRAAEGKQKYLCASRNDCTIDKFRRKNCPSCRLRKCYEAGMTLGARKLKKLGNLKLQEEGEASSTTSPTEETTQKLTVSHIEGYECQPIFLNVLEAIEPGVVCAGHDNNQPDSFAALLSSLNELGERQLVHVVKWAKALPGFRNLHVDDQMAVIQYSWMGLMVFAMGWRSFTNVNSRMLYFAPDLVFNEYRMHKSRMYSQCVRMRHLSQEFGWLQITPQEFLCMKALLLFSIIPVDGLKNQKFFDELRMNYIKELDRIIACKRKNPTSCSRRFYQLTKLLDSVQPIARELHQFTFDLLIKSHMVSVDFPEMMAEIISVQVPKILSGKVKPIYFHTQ
Sequence of Peroxisome proliferator-activated receptor gamma (Homo sapiens) (P37231 whole entry, looked up): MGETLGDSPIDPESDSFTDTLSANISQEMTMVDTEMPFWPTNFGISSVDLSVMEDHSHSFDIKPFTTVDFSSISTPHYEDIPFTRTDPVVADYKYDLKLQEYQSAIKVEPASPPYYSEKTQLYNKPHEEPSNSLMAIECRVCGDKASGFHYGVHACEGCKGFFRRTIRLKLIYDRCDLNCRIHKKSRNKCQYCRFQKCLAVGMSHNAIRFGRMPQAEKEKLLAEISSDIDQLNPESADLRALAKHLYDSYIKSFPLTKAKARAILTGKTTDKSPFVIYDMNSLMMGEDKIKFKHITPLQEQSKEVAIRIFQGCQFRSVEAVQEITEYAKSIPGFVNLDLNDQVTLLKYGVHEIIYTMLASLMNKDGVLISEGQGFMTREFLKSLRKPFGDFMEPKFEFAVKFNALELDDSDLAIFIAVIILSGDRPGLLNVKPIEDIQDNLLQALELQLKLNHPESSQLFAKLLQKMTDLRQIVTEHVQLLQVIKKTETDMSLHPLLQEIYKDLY

`O=c1c(-c2ccc(O)cc2)coc2cc(O)cc(O)c12`: the call in assay [1], in assay [5], in [6] and in assay [7] was inactive. The Potency entry in [2] was “inactive”. Further, in assay [3], the Potency was 25.1 µM (active). For the same molecule, the activation in assay [4] is -14.7% (inactive) and -3.51% (inactive). The max response in assay [8] was found to be 18.6%.

In the case of `CCC1(c2ccccc2)C(=O)NCNC1=O`, the outcome in assay [1], in [9], in [11], in assay [5], in assay [6] and in [14] was inactive. Moreover, the call in assay [7] was inactive. The Potency entry in assay [2], in [3], in assay [10] and in assay [12] was “inactive” each time. Moreover, in assay [4], the activation was -1.52% (inactive) and -4.43% (inactive). The max response in assay [13] was -2.48% and -11.6%; in assay [8], -5.6% and -16.4%.

In the case of `CCOC(=O)c1ncn2c1CN(C)C(=O)c1cc(F)ccc1-2`, the outcome in [1] and in assay [9] was inactive. Besides, the Potency result in [2] was “inactive”.

For the molecule `COc1ccc2c(c1)c(CC(=O)O)c(C)n2C(=O)c1ccc(Cl)cc1`, the molecule was classed as inactive in assay [1], in assay [9], in assay [15] and in [7]. Moreover, the Potency entry in assay [2] and in assay [10] was “inactive” in each case. In addition, the activation was -9.17% (inactive) in [16] and -6.76% (inactive) in assay [4].

As to `CCOC(=O)C(C)(C)Oc1ccc(Cl)cc1`, the molecule was classed as inactive in assay [1], in [15], in assay [18], in [11], in assay [5] and in assay [6]. In addition, the molecule was called inactive in [14] and in assay [7]. Further, the Potency entry in assay [2], in assay [3], in assay [10] and in assay [12] was “inactive” each time. Besides, the activation in assay [4] was -5.3% (inactive). Also, the max response was -15.2% in assay [17], -9.24% in [13] and -5.41% in assay [8].

In the case of `Cc1cn([C@H]2C[C@H](N=[N+]=[N-])[C@@H](CO)O2)c(=O)[nH]c1=O`, the molecule was classed as inactive in assay [1], in assay [15], in assay [19], in assay [18], in [11] and in [5]. The result in assay [6], in [14] and in assay [7] was inactive. Moreover, the Potency entry in [2], in assay [3], in assay [10] and in assay [12] was “inactive” in each case. In addition, the activation in assay [4] is -3.02% (inactive) and 6.31% (inactive). Moreover, the max response is 16% in assay [17]; 27.7% and 12.8% in assay [13]; 15.5% and -2.05% in assay [8].

As for `COc1cc2c(c(OC)c1OC)-c1ccc(OC)c(=O)cc1[C@@H](NC(C)=O)CC2`, the call in assay [1], in [9], in [19], in assay [6] and in [7] was inactive. Also, in assay [2], the Potency result is “inactive”. In addition, the activation in assay [16] was -5.98% (inactive) and 0.799% (inactive) and 0.899% (inactive).

In the case of `COc1ccc2[nH]cc(CCNC(C)=O)c2c1`, the call in [1], in assay [9], in [15], in [19], in [18] and in [11] was inactive. For the same molecule, the molecule was classed as inactive in assay [5], in assay [6], in assay [14] and in assay [7]. In addition, the Potency entry in assay [2], in [3], in [10] and in assay [12] was “inactive” throughout. For the same molecule, the activation in assay [4] was -4.76% (inactive) and 1.7% (inactive) and -3.63% (inactive). Moreover, the max response in assay [17] is 14.8% and 21.6% and 4.95%; in assay [13] it was 4.26% and -2.38% and 20.7%; in assay [8] it was 15.5% and 6.29% and -2.26%.

Take `NCCS(=O)(=O)O`: the call in assay [1], in assay [9], in [15], in assay [19], in assay [11] and in assay [5] was inactive. The result in assay [6], in [14] and in assay [7] was inactive. Besides, the Potency entry in [2], in assay [10] and in [12] was “inactive” each time. The activation in [4] is 1.42% (inactive). Further, the max response is -14.9% in assay [13] and -6.13% in assay [8].

Consider `O=C(CCCN1CCC(O)(c2ccc(Cl)cc2)CC1)c1ccc(F)cc1`, for which the molecule was called inactive in assay [1], in [9], in assay [11], in [14] and in [7]. Further, the Potency entry in assay [2], in assay [3], in [10] and in [12] was “inactive” each time. Further, the activation in assay [4] was -2.91% (inactive). Further, the max response in assay [13] is -1.31%; in assay [8], 6.93%.

Regarding `CC(C)(Oc1ccc(C2CC2(Cl)Cl)cc1)C(=O)O` (stereo not drawn), the call in [1], in assay [15], in [20], in assay [18], in assay [5] and in [6] was inactive. For the same molecule, in assay [7], the molecule was classed as inactive. Moreover, the Potency result in assay [2], in assay [10] and in [12] was “inactive” in each case. The activation in assay [16] was -8.82% (inactive); in assay [4] it was -2.49% (inactive). Also, the max response is -19.7% in assay [17] and 3.34% in assay [8].

Take `Cc1ccccc1N1C(=O)c2cc(S(N)(=O)=O)c(Cl)cc2NC1C` (stereo not drawn): the molecule was called inactive in assay [1]. Further, the Potency entry in assay [2] was “inactive”.

Turning to `CN(C)CCOC(c1ccccc1)c1ccccc1`, the molecule was classed as inactive in [19] and in assay [20].

As for `Nc1c2c(nc3ccccc13)CCCC2`, the molecule was classed as inactive in assay [19].

As for `CC(C)C(=O)Nc1ccc([N+](=O)[O-])c(C(F)(F)F)c1`, in [3], the Potency entry was “inactive”.
